Many of the other results were omitted from the sample, so hits are more common in it than they were.
FECH inh: human FECH heme synthesis enzyme inhibition; P22830; purified FECH, Ni-mesoporphyrin absorbance 550 nm; calls only at 10 µM (by protocol); hit rate 3.3% among 20,000; AID 1671448;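 active means enzyme reaction rate more than 3 SD below the solvent-only control wells on the same plate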;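 further: lower slope than DMSO wells means FECH inhibition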
Target sequence (P22830 whole entry, looked up): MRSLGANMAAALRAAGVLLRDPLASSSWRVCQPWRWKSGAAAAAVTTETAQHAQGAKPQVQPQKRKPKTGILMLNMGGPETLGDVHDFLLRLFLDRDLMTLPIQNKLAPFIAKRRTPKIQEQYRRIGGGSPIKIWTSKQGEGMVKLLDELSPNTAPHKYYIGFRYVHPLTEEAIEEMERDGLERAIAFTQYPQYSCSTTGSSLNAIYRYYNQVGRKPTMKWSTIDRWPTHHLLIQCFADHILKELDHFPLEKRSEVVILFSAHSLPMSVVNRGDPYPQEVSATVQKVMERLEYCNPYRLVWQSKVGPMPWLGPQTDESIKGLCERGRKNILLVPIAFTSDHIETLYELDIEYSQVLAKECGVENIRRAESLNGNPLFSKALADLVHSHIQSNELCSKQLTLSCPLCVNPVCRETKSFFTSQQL
* = called active by the depositor; i = inactive; + = active, no number.

SMILES | FECH inh
CC(C)CCNC(=O)CN1c2ccc(Br)cc2-c2ccccc2S1(=O)=O | +
O=C(O)c1cc(O)cc(-c2ccccc2CN2CCOCC2)c1 | +
CCc1ccc(CN2CCCC3(CCN(C(=O)c4ccc(F)cc4)C3)C2)nc1 (stereo unspecified) | i
COc1ccccc1N(Cc1nc2nc(C)cc(C)n2n1)C(=O)c1ccccc1F | i
CN(Cc1cccc(C(=O)Nc2nccn2C)c1)C1Cc2ccccc2C1 | i
CN(CCCNC(=O)C1CCCN1c1nnc(N2CCCC2=O)s1)c1ccccc1 (stereo unspecified) | i
CCCn1cnnc1CNC(=O)c1oc2cc(OC)ccc2c1C | i
Cc1cccc(CN2CC=C(C(=O)Nc3cccc(C)c3)CC2)c1 | i
COc1cccc(Nc2nc(N3CCC(Cc4ccccc4)CC3)nc3c2cnn3-c2ccccc2)c1 | i
C=CCn1cc(CN2CCOC(c3ccc(OC)cc3)C2)c(C)n1 (stereo unspecified) | i
Cc1ccsc1CN(Cc1ccccn1)C(=O)CN1CCCCCC1=O | i
Cn1cc(-c2ccc(-c3nc(CCCc4ccccc4)no3)cn2)cn1 | i
CCc1c(C)nc2ncnn2c1Sc1ccc(NC(=O)Nc2cc(OC)c(OC)c(OC)c2)cc1 | +
O=C(CN1C(=O)C2CCCCN2C(=O)c2ccccc21)N1CCN(Cc2ccccc2)CC1 (stereo unspecified) | i
CCc1ccc(CN2CCN(c3nc4ccccc4n3CCO)CC2)nc1 | i
O=C(NCc1ccccn1)c1nc[nH]c1C(=O)NCc1cccc(C(F)(F)F)c1 | +
Cc1ccc(C(=O)Nc2ccccc2SCc2cc(=O)n3c(ncn3C(C)C)n2)cc1F | i
COc1ccc(C(=O)Nc2nc3n(n2)C(c2ccccc2Cl)C=C(c2ccccc2)N3)cc1 (stereo unspecified) | i
COC(=O)c1cc(S(=O)(=O)N2CCCC2C(=O)Nc2cc(OC)cc(OC)c2)cn1C (stereo unspecified) | i
COc1ccc(CNc2nc3nc(CNc4ccc(C)c(C)c4)cc(=O)n3[nH]2)cc1 | i
CO[C@H]1COC[C@@H]1NCC(=O)Nc1cccc(F)c1C | i
c1cc(-c2cc(C3CCN(Cc4ccc(-n5cncn5)cc4)C3)ccn2)ccn1 (stereo unspecified) | i
CCOC(=O)c1ccccc1NC(=O)NCCn1c(-c2ccncc2)nc2cccnc21 | +
Cc1ccc(Cn2ccnc2-c2ccccc2C(=O)O)cc1 | i
CCC/C=C/c1ccc(C(=O)NC2CC2)cc1 | i
SMILES | FECH inh
Cc1ccc(NCc2cc(=O)n3[nH]c(-c4ccc(C(C)(C)C)cc4)nc3n2)cc1C | i
CC(C)(C)c1ccc(-c2nc3nc(CNc4ccc(F)cc4)cc(=O)n3[nH]2)cc1 | +
CCc1[nH]c2ccc(CNC(=O)C3Cc4ccccc4O3)cc2c1C (stereo unspecified) | i
CC(CN1CCCCCC1)NCC1CCN(C(=O)C(C)C)CC1 (stereo unspecified) | i
CCCc1cc(=O)n2[nH]c(CNc3ccccc3OC)nc2n1 | +
COc1cccc(S(=O)(=O)N2CCN(Cc3nc4cccnc4n3-c3cccc(C)c3)CC2)c1 | i
Cc1ccc(S(=O)(=O)Nc2nc3n(n2)C(c2ccccc2)C=C(c2ccc(Cl)cc2)N3)cc1 (stereo unspecified) | i
CN1C(=O)C2(CCN(C(=O)COCC3CCCCO3)CC2)c2ccccc21 (stereo unspecified) | +
CC(C)c1ccc2c(c1)-c1ccccc1S(=O)(=O)N2CC(=O)NCc1ccccn1 | +
Cc1cc(NC(=O)COc2ccc(C(C)C)cc2)n(-c2ncnc3c2cnn3-c2cccc(C)c2C)n1 | +
CCCNC(=O)c1[nH]cnc1C(=O)NC1CCc2ccccc21 (stereo unspecified) | i
CCc1cc(Sc2ccc(NC(=O)Nc3ccccc3Cl)cc2)n2nc(C)nc2n1 | i
COc1ccc(C)cc1NC(=O)CN1C(=O)CN(C)C(=O)c2ccccc21 | i
CCOc1ccc(Nc2nc(N3CCCC3)nc3c2cnn3-c2ccccc2)cc1 | i
CCCc1c(C)nc2ncnn2c1Sc1ccccc1NC(=O)c1ccco1 | i
CCc1nccc(-c2c(-c3ccccc3)ncn2CCSc2nnnn2C)n1 | i
Cc1nc(CN2C[C@H]3OC(=O)N(CCCN4CCOCC4)[C@H]3C2)no1 | i
COc1ccc(CN(Cc2ccncc2)Cc2ccc(F)cc2)cn1 | i
COc1ccc(NCc2cc(=O)n3[nH]c(NCc4ccccc4Cl)nc3n2)cc1 | i
O=C(NC1CC1)c1nc[nH]c1C(=O)NCC1CCCCC1 | i
Cc1ccc(CNC(=O)c2[nH]cnc2C(=O)NC2CCCCC2)o1 | i
Cc1cc(Nc2ccc(OC(=O)c3ccc(F)c(F)c3)cc2)n2nc(-c3cccnc3)nc2n1 | i
CN(CC1COc2ccccc2O1)S(=O)(=O)c1cc(C(=O)N2CCCC2)cs1 (stereo unspecified) | i
Cc1cccc(C)c1NCc1nc2nc3c(c(=O)n2[nH]1)CCC3 | +
Cc1ccc(N2C(=O)CCS2(=O)=O)cc1S(=O)(=O)Nc1cccc(Br)c1 | i
SMILES | FECH inh
CN(Cc1ccc(C(=O)Nc2ccc3c(c2)ncn3C)cc1)Cc1cnccn1 | i
CCSc1nc(CC(=O)N2CCN(c3ncccn3)CC2)cs1 | i
NS(=O)(=O)c1ccc(NC(=O)c2ccc3c(c2)CCN3S(=O)(=O)c2ccc(Cl)cc2)cc1 | i
CCOC(=O)c1ccccc1NC(=O)CN1CCCN(Cc2cccc(C)c2)S1(=O)=O | i
Cc1ccc(CN2CCCN(Cc3ccc(F)cc3Cl)S2(=O)=O)cc1 | i
CN(CCC(C)(C)O)Cc1cccc(Cl)c1F | +
COc1ccccc1NC(=O)CN1CCCN(Cc2cccc(F)c2)S1(=O)=O | i
CCc1c(C)nc2ncnn2c1Sc1ccc(NC(=O)c2ccc(Br)cc2)cc1 | +
O=C(NCc1cc(=O)[nH]cn1)c1cccc2ccnn12 | i
COCc1nc2cccnc2n1C1CCN(S(=O)(=O)c2cccc3nsnc23)CC1 | i
C=CCOc1ccc(C(=O)N2CCNC(=O)C2C)cc1OCC (stereo unspecified) | i
Cc1ccc(Cl)cc1NCc1nc2nc3c(c(=O)n2[nH]1)CCC3 | +
CC(C)CCNC(=O)c1nc[nH]c1C(=O)NCc1ccccc1 | i
COc1cc2c(=O)n(Cc3ccc(C(=O)NC4CCCC4)cc3)c(=O)n(CC(N)=O)c2cc1OC | i
CC(=O)c1ccc(NC(=O)Cn2c(C(=O)OC(C)C)cc3ccsc32)cc1 | +
CCc1c(C)nc2ncnn2c1Sc1ccc(NC(=O)Nc2ccccc2OC)cc1 | i
COCCNc1cc(-c2ccsc2C(C)=O)c2cc[nH]c2n1 | i
Cc1ccc(N2C(=O)CCS2(=O)=O)cc1S(=O)(=O)Nc1cccc(Cl)c1 | i
Cc1ccc(N2C(=O)N(Cc3cc(=O)n4ccccc4n3)c3ccccc3S2(=O)=O)cc1 | i
CC(C)CNC(=O)c1nc[nH]c1C(=O)NCC(C)(C)C | i
COc1ccccc1N(Cc1nc2nc(C)cc(C)n2n1)C(=O)c1ccc(F)cc1 | i
CCOc1ccccc1C(=O)Nc1ccccc1Sc1c(C)c(C)nc2ncnn12 | i
CN(Cc1cc(-c2ccccn2)no1)C1CCCc2ccccc21 (stereo unspecified) | i
Cn1nnc(-c2ccc(C(=O)Nc3cnc4n3CCCC4)cc2)n1 | +
O=S(=O)(NCc1nc2cccnc2n1C1CCCCC1)c1ccc(F)c(Cl)c1 | i
Cc1cnc(NCCNC(=O)c2cccnc2)nc1N(C)C | +
CCC(Oc1ccccc1)C(=O)Nc1ccc(C)c(OCc2cc(=O)n3cccc(C)c3n2)c1 (stereo unspecified) | i
